TrxR1 inh – blocks rat thioredoxin reductase 1; Potency, µM (doses to about 114 µM), for inactives: top-dose activity change, negative = inhibition, most hits filed as inhibitors; hit rate 1% among 390,000; O89049; AID 588453; recombinant rTrxR1, NADPH fluorescence consumption, selenite substrate; also: % is scaled to controls: 0 for no effect and ±100 for the full control effect; nearly all actives have a fitted effect of over 65% in size
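Rat TrxR1 (90 nM in the dispensed reagent) was pre-reduced with 400 uM NADPH for 5 min at room temperature, then incubated with compound for 15 min. After 400 uM selenite was added, NADPH fluorescence (Ex 340/Em 450 nm) was followed for 8 min.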
Vif-APOBEC3G blk – blocks the Vif interaction with human APOBEC3G; Q9HC16; HeLa A3G-eYFP + Vif (tagged APOBEC3G with the HIV-1 protein that degrades it), YFP fluorescence, overnight; Potency, µM (top dose mostly 46.1 µM), for inactives: top-dose activity, negative = active, usual class: inhibitors; hit rate 0.076% among 410,000; also: % is scaled to controls: 0 for no effect and ±100 for the full control effect; nearly all actives have a fitted effect of over 60% in size
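Read-out is eYFP fluorescence (Ex 488/Em 500-530) from Vif-expressing HeLa A3G-eYFP cells; more signal means A3G escaped Vif-mediated degradation. Cells plated overnight, compound pinned in, incubated overnight at 37 deg C.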
TrxR1 substrate – rat thioredoxin reductase 1 substrate activity. purified TrxR1 substrate turnover, NADPH consumption readout. Potency, µM (titrated, usually from 114 µM), for the others: at the top dose activity change, negative = substrate turnover. hit rate 0.01% among 390,000. AID 588456; also: % is scaled to controls: 0 for no effect and ±100 for the full control effect; nearly all actives have a fitted effect of over 50% in size
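Rat TrxR1, dispensed at 90 nM, was prereduced with 400 uM NADPH (final) for 5 min at ~22 deg C, then incubated with compound 15 min before 400 uM selenite. A first-read NADPH fluorescence drop versus no-compound background flagged substrates.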
VDR inh – blocks the human vitamin D receptor. P11473. VDR-SRC2-3 peptide fluorescence polarization, 2 h. Potency, µM, for inactives: max response, negative = inhibition, most hits filed as inhibitors. hit rate 0.93% among 400,000. AID 504847; also: % is scaled to controls: 0 for no effect and ±100 for the full control effect
Target sequence (P11473 whole entry, looked up): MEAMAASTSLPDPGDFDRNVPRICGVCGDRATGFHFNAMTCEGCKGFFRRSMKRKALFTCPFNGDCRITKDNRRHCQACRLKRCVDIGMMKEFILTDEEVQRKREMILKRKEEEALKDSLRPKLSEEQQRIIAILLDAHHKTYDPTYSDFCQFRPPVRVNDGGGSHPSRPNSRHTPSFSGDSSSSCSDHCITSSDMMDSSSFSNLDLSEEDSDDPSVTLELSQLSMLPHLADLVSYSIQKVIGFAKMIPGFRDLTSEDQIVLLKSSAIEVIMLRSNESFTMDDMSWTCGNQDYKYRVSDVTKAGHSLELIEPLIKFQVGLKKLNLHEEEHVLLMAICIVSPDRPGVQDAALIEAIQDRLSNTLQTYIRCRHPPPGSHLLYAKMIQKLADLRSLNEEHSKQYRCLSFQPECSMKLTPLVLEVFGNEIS
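Two reagent solutions held at 4 deg C in the dark were dispensed, compounds pinned at 23 nl, and the mixture incubated 2 h at room temperature. Read-out: fluorescence polarization of VDR–SRC2-3 peptide binding.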
Vif-A3F inh – Vif-A3F binding inhibition. HeLa A3F-eYFP + Vif (tagged APOBEC3F with the HIV-1 protein that degrades it), YFP fluorescence increase. Potency, µM (titrated, usually from 46.1 µM), without a hit: at the top dose activity, negative = active. hit rate 0.2% among 390,000. AID 602313; also: % of control where 0% means no effect; nearly all actives have a fitted effect of over 65% in size
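HeLa cells stably expressing Vif plus C-terminally eYFP-tagged A3F were seeded, incubated overnight at 37 deg C, dosed with compound, incubated overnight again at 37 deg C. Yellow fluorescence (Ex 488/Em 500-530) reported blocked Vif-mediated A3F-eYFP degradation.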
Numbers without * were called inactive; ! = not active in a repeat; [ ] = another dose, or the depositor's remark. A selection: hits, their analogues and other compounds. The true share with any hit is near 1.8%. Calls follow the shape of the dose curve; as a rule, active = well fitted curve in the direction sought with a large enough effect; inconclusive = small, poorly fitted or top-dose-only effect, or another doubt; inactive = no such curve, though single readings can be large; an effect the other way counts as inactive or inconclusive. Potency is read from the fitted curve at half-maximal effect.

Results for CN(C(=O)Cc1ccc(Cl)c(Cl)c1)[C@H](CN1CCCC1)c1cccc(N=C=S)c1 ?
VDR inh: -4%

What do the screens show for `N=C(N)c1ccc(-c2ccc(-c3ccc(C(=N)N)cc3)o2)cc1`?
TrxR1 inh: inconclusive; Vif-APOBEC3G blk: -2%; TrxR1 substrate: 473%

Results for C[C@]12C=CC(=O)C=C1CC[C@@H]1C2=CC[C@]2(C)[C@@H](C(=O)CN3CCN(c4cc(N5CCCC5)nc(N5CCCC5)n4)CC3)CC[C@@H]12 ?
TrxR1 inh: inconclusive; Vif-APOBEC3G blk: -7%; TrxR1 substrate: inconclusive; VDR inh: 2.8µM*; Vif-A3F inh: inconclusive

Results for COc1cc2[nH]c(=S)n(-c3ccccc3)c(=O)c2cc1OC ?
TrxR1 inh: -8%; Vif-APOBEC3G blk: 0%; TrxR1 substrate: 1%; VDR inh: 16%; Vif-A3F inh: -11%

Results for COc1cc(O)c(C(=O)O)c(-c2cc(O)c(O)cc2C)c1 ?
TrxR1 inh: 0.79µM*; Vif-APOBEC3G blk: 2%; TrxR1 substrate: 0%[57.1 µM]; VDR inh: -21%; Vif-A3F inh: -19%

What do the screens show for `COc1cc2c(cc1OC)-c1c(OC)c(OC)c(C=O)c3c1[C@H](C2)N(C)CC3`?
VDR inh: 8.9µM*

How did CCN(CC)C(=O)N[C@@H]1C=C2c3cccc4[nH]cc(c34)C[C@H]2N(C)C1 do in these assays?
VDR inh: 40µM*

How did CCOP(=O)(OCC)c1nc(-c2ccc(F)cc2)oc1NCc1ccccc1 do in these assays?
TrxR1 inh: 42%; Vif-APOBEC3G blk: -20%; TrxR1 substrate: 78%; VDR inh: -21%; Vif-A3F inh: 4%

What do the screens show for `CC(=O)Nc1ccc(OC(=O)N2CCN(/[N+]([O-])=N/Oc3ccc([N+](=O)[O-])cc3[N+](=O)[O-])CC2)cc1`?
TrxR1 inh: inconclusive; Vif-APOBEC3G blk: -5%; TrxR1 substrate: -6%

What do the screens show for `CN(C)c1c([N+](=O)[O-])cc(N2C(=O)C=CC2=O)cc1[N+](=O)[O-]`?
TrxR1 inh: 2.8µM*; Vif-APOBEC3G blk: -1%; TrxR1 substrate: 0%; VDR inh: 16µM*; Vif-A3F inh: 1%

How did CC(C)c1ccc(N2C(=O)NC(=O)/C(=C/c3cnc(-c4ccccc4)nc3)C2=O)cc1 do in these assays?
TrxR1 inh: 4µM*; Vif-APOBEC3G blk: inconclusive; TrxR1 substrate: 0%; VDR inh: 35µM*; Vif-A3F inh: inconclusive

What do the screens show for `NC(=O)c1cn(C2CCCCC2)c2ccccc2c1=O`?
TrxR1 inh: 13%; Vif-APOBEC3G blk: -2%; TrxR1 substrate: -4%; VDR inh: -1%; Vif-A3F inh: 0%

Results for Cc1nc2c(=O)n(C)c(=O)nc-2n(C)n1 ?
TrxR1 inh: 50µM*; Vif-APOBEC3G blk: -21%; TrxR1 substrate: 35µM*; VDR inh: inconclusive; Vif-A3F inh: 4%

How did COC(=O)/C=C/C(=O)N[C@@H]1CC[C@@]2(O)[C@H]3Cc4ccc(O)c5c4[C@@]2(CCN3CC2CC2)[C@H]1O5 do in these assays?
VDR inh: 1%

How did COCCCn1c(N)c(C(=O)OCCOC)c2nc3ccccc3nc21 do in these assays?
TrxR1 inh: 5%[57.1 µM]; Vif-APOBEC3G blk: -1%; TrxR1 substrate: 197%[57.1 µM]; VDR inh: -3%; Vif-A3F inh: 10%

Results for NCC(CC(=O)O)c1ccc(Cl)s1 (configuration not stated) ?
VDR inh: 4%

Results for O=C1NC(=O)N(c2ccccc2F)C(=O)/C1=C/c1ccc(Oc2ccc([N+](=O)[O-])cn2)cc1 ?
TrxR1 inh: 3.5µM*; Vif-APOBEC3G blk: -1%; TrxR1 substrate: 4%; VDR inh: 79µM*; Vif-A3F inh: 2%

What do the screens show for `CNC(C)[C@@H](O)c1ccc(O)cc1` (some centres not stated)?
VDR inh: -4%

How did Cc1cc([N+](=O)[O-])c(Cl)cc1NC(=O)C(C)C do in these assays?
TrxR1 inh: -10%; Vif-APOBEC3G blk: -1%; TrxR1 substrate: -10%; VDR inh: -15%; Vif-A3F inh: 1%

Results for O=C(NC1CCCCC1)c1cn(CCN2CCOCC2)c2cc(Cl)ccc2c1=O ?
VDR inh: -14%

What do the screens show for `CC(C)C[C@H]1C(=O)N2CCC[C@H]2[C@]2(O)O[C@](NC(=O)[C@@H]3C=C4c5cccc6[nH]cc(c56)C[C@H]4N(C)C3)(C(C)C)C(=O)N12`?
TrxR1 inh: 16µM*; Vif-APOBEC3G blk: -10%; TrxR1 substrate: 22%; VDR inh: 79µM*; Vif-A3F inh: inconclusive

What do the screens show for `Cc1ccc(CNc2cc(C)nc3nc(-c4ccc(C)cc4)nn23)cc1`?
TrxR1 inh: 22%[57.1 µM]; Vif-APOBEC3G blk: -13%; TrxR1 substrate: -1%[57.1 µM]; VDR inh: 4%; Vif-A3F inh: inconclusive

How did CC1=CC(c2ccccc2)NC(=S)N1 (configuration not stated) do in these assays?
TrxR1 inh: -18%; Vif-APOBEC3G blk: 1%; TrxR1 substrate: -11%; VDR inh: 79µM*; Vif-A3F inh: 0%

What do the screens show for `CCC(C)N1C(=O)/C(=C\c2cnc(N(C)C)nc2)C(=O)NC1=S` (configuration not stated)?
TrxR1 inh: 14µM*; Vif-APOBEC3G blk: -19%; TrxR1 substrate: 9%[57.1 µM]; VDR inh: 45µM*; Vif-A3F inh: 11%

What do the screens show for `CCCCCCCCn1sccc1=O`?
TrxR1 inh: inconclusive; Vif-APOBEC3G blk: -17%; TrxR1 substrate: 2%; VDR inh: 3.5µM*; Vif-A3F inh: inconclusive

How did CNC(=O)Oc1cccc2ccccc12 do in these assays?
TrxR1 inh: 19%; Vif-APOBEC3G blk: 0%; TrxR1 substrate: 6%; VDR inh: 14µM*!; Vif-A3F inh: 5%

What do the screens show for `CC(=O)C1CCC2C3CCC4=CC(=O)CC[C@@]4(C)C3CC[C@]12C` (some centres not stated)?
VDR inh: 45µM*

How did CC(Cc1ccc(C(C)(C)C)cc1)CN1CCCCC1 (configuration not stated) do in these assays?
VDR inh: 7%

What do the screens show for `CN(C)c1ccc(/C=C2\C(=O)NC(=O)N(Cc3ccc(F)cc3)C2=O)cc1`?
TrxR1 inh: inconclusive; Vif-APOBEC3G blk: 0%; TrxR1 substrate: -1%; VDR inh: -14%; Vif-A3F inh: -24%

What do the screens show for `O=C(O)CC1OCC=C2CN3CCC45C6=CC(=O)C(=O)C([N+](=O)[O-])=C6NC4C1C2CC35` (configuration not stated)?
TrxR1 inh: 16µM*; Vif-APOBEC3G blk: 5%; TrxR1 substrate: 16µM*; VDR inh: 79µM*; Vif-A3F inh: -24%
